Measured values taken from PubChem BioAssay AID1159580 (chemical genetic matrix, 2015).
Several values for one entry are separate records, joined by “and”; a condition that tells them apart may be missing. Equal values may be shown once. Hit rate of the full screen: of about 5,500 compounds, about 2,000 (36%) were called active. About 18% were inconclusive and are not listed. No stated cut-off is given here; in the data, active means normalized growth mostly below about 0.91 (no sharp cut-off); inconclusive means no clear call, values can overlap the other calls; inactive means mostly above about 0.92. This is one part of the list.

Experiment: chemical genetic growth profiling, strain panel (AID 1159580);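 further: tested at 20 µM; growth read once vehicle control cultures reached saturation at 30 °C; 1 = growth at the plate median or of vehicle wells; lower values mean less growth of the strain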
Conditions: S. cerevisiae deletion strains, growth OD

Measured: normalized growth

CC1=C(O)C(=O)C=C2C1=CC=C1[C@@]2(C)CC[C@@]2(C)[C@@H]3C[C@](C)(C(=O)O)CC[C@]3(C)CC[C@]12C
active: locus YAL021C, strain ccr4, hits give low values 0.56 | locus YAL026C, strain drs2, hits give low values 0.51 | locus YAL030W, strain snc1, hits give low values 0.573 | locus YBL061C, strain skt5, hits give low values 0.479 | locus YBR009C, strain hhf1, hits give low values 0.375 | locus YBR023C, strain chs3, hits give low values 0.42 | locus YBR171W, strain sec66, hits give low values 0.812 | locus YBR229C, strain ROT2, hits give low values 0.623 | locus YBR231C, strain swc5, hits give low values 0.307 | locus YBR279W, strain paf1, hits give low values 0.527 | locus YCL011C, strain gbp2, hits give low values 0.433 | locus YCL016C, strain dcc1, hits give low values 0.592 | locus YCL029C, strain bik1, hits give low values 0.493 | locus YCL061C, strain MRC1, hits give low values 0.611 | locus YCL069W, strain vba3, hits give low values 0.611 | locus YCR088W, strain abp1, hits give low values 0.64 | locus YDL005C, strain med2, hits give low values 0.509 | locus YDL035C, strain GPR1, hits give low values 0.391 | locus YDL040C, strain nat1, hits give low values 0.848 | locus YDL074C, strain BRE1, hits give low values 0.195 | locus YDL101C, strain DUN1, hits give low values 0.264 | locus YDL134C, strain PPH21, hits give low values 0.44 | locus YDL192W, strain arf1, hits give low values 0.568 | locus YDR001C, strain nth1, hits give low values 0.806 | locus YDR069C, strain doa4, hits give low values 0.327 | locus YDR101C, strain arx1, hits give low values 0.665 | locus YDR137W, strain rgp1, hits give low values 0.238 | locus YDR159W, strain sac3, hits give low values 0.403 | locus YDR162C, strain NBP2, hits give low values 0.098 | locus YDR195W, strain ref2 0.348 | locus YDR297W, strain sur2, hits give low values 0.429 | locus YDR318W, strain mcm21, hits give low values 0.523 | locus YDR334W, strain swr1, hits give low values 0.353 | locus YDR335W, strain msn5, hits give low values 0.522 | locus YDR388W, hits give low values 0.683 | locus YDR392W, strain spt3, hits give low values 0.101 | locus YDR502C, strain sam2, hits give low values 0.521 | locus YEL003W, strain gim4, hits give low values 0.489 | locus YEL037C, strain rad23, hits give low values 0.769 | locus YEL061C, strain CIN8 (second series), hits give low values 0.403 | locus YEL061C, strain CIN8, hits give low values 0.391 | locus YER015W, strain faa2, hits give low values 0.429 | locus YER016W, strain bim1, hits give low values 0.565 | locus YER110C, hits give low values 0.766 | locus YER111C, strain swi4, hits give low values 0.329 | locus YER155C, strain BEM2 (second series), hits give low values 0.342 | locus YER155C, strain BEM2, hits give low values 0.254 | locus YER167W, strain BCK2, hits give low values 0.334 | locus YFR010W, strain ubp6, hits give low values 0.657 | locus YGL078C, strain dbp3, hits give low values 0.905 | locus YGL086W, strain mad1, hits give low values 0.619 | locus YGL167C, strain pmr1, hits give low values 0.706 | locus YGL173C, strain kem1, hits give low values 0.27 | locus YGL227W, strain vid30, hits give low values 0.571 | locus YGL240W, strain doc1, hits give low values 0.646 | locus YGL248W, strain PDE1, hits give low values 0.369 | locus YGL253W, strain hxk2, hits give low values 0.485 | locus YGR135W, strain pre9, hits give low values 0.557 | locus YGR252W, strain gcn5, hits give low values 0.5 | locus YHR013C, strain ard1, hits give low values 0.273 | locus YHR027C, strain rpn1, hits give low values 0.423 | locus YHR030C, strain SLT2, hits give low values 0.248 and 0.76 | locus YHR079C, strain IRE1 (second series), hits give low values 0.659 | locus YHR079C, strain IRE1, hits give low values 0.732 | locus YHR094C, strain hxt1, hits give low values 0.721 | locus YHR129C, strain ARP1, hits give low values 0.349 | locus YHR142W, strain chs7, hits give low values 0.309 | locus YHR200W, strain rpn10, hits give low values 0.749 | locus YIL066C, strain RNR3, hits give low values 0.308 | locus YIL073C, strain SPO22, hits give low values 0.623 | locus YIL125W, strain kgd1, hits give low values 0.812 | locus YIR030C, strain dcg1, hits give low values 0.552 | locus YJL092W, strain hpr5, hits give low values 0.7 | locus YJL095W, strain BCK1 (second series), hits give low values 0.372 | locus YJL095W, strain BCK1, hits give low values 0.211 and 0.783 | locus YJL115W, strain asf1, hits give low values 0.856 | locus YJL129C, strain trk1, hits give low values 0.35 | locus YJL134W, strain LCB3, hits give low values 0.692 | locus YJL154C, strain vps35, hits give low values 0.776 | locus YJL164C, strain tpk1, hits give low values 0.316 | locus YJL166W, strain qcr8, hits give low values 0.312 | locus YJL168C, strain set2, hits give low values 0.866 | locus YJL187C, strain SWE1 (second series), hits give low values 0.142 | locus YJR043C, strain POL32, hits give low values 0.385 | locus YJR066W, strain TOR1, hits give low values 0.792 | locus YKL068W, hits give low values 0.895 | locus YKL160W, strain elf1, hits give low values 0.541 | locus YKL190W, strain CNB1, hits give low values 0.315 | locus YKR001C, strain vps1, hits give low values 0.13 | locus YKR026C, strain gcn3, hits give low values 0.852 | locus YKR091W, strain srl3, hits give low values 0.843 | locus YLL001W, strain dnm1, hits give low values 0.617 | locus YLL026W, hits give low values 0.74 | locus YLL041C, strain sdh2, hits give low values 0.764 | locus YLR027C, strain aat2, hits give low values 0.502 | locus YLR039C, strain RIC1, hits give low values 0.157 | locus YLR058C, strain SHM2, hits give low values 0.224 | locus YLR102C, strain apc9, hits give low values 0.83 | locus YLR113W, strain HOG1, hits give low values 0.472 | locus YLR221C, strain rsa3, hits give low values 0.419 | locus YLR258W, strain gsy2, hits give low values 0.541 | locus YLR262C, strain YPT6 (second series), hits give low values 0.149 | locus YLR262C, strain YPT6, hits give low values 0.182 | locus YLR268W, strain sec22, hits give low values 0.355 | locus YLR320W, strain mms22, hits give low values 0.256 | locus YLR330W, strain CHS5, hits give low values 0.253 | locus YLR342W, strain FKS1 (second series), hits give low values 0.336 | locus YLR342W, strain FKS1, hits give low values 0.387 | locus YLR357W, strain rsc2, hits give low values 0.731 | locus YLR370C, strain arc18, hits give low values 0.704 | locus YLR371W, strain rom2, hits give low values 0.418 | locus YLR384C, strain iki3, hits give low values 0.759 | locus YLR418C, strain cdc73, hits give low values 0.176 | locus YML016C, strain PPZ1, hits give low values 0.547 | locus YML032C, strain rad52, hits give low values 0.533 | locus YML120C, strain ndi1, hits give low values 0.608 | locus YML124C, strain tub3, hits give low values 0.738 | locus YMR058W, strain fet3, hits give low values 0.0928 | locus YMR078C, strain ctf18, hits give low values 0.472 | locus YMR125W, strain sto1, hits give low values 0.827 | locus YMR129W, hits give low values 0.795 | locus YMR205C, strain PFK2, hits give low values 0.337 | locus YMR223W, strain ubp8, hits give low values 0.581 | locus YMR231W, strain pep5, hits give low values 0.365 | locus YMR263W, strain SAP30, hits give low values 0.561 | locus YMR307W, strain GAS1, hits give low values 0.252 | locus YNL067W, strain RPL9B, hits give low values 0.518 | locus YNL071W, strain lat1, hits give low values 0.11 | locus YNL183C, strain NPR1, hits give low values 0.728 | locus YNL209W, strain ssb2, hits give low values 0.303 | locus YNL233W, strain BNI4, hits give low values 0.287 | locus YNL248C, strain rpa49, hits give low values 0.708 | locus YNL250W, strain rad50, hits give low values 0.887 | locus YNL271C, strain bni1, hits give low values 0.882 | locus YNL307C, strain MCK1, hits give low values 0.093 | locus YNR049C, strain mso1, hits give low values 0.781 | locus YNR052C, strain pop2, hits give low values 0.664 | locus YOL147C, strain pex11, hits give low values 0.137 | locus YOR001W, strain rrp6, hits give low values 0.678 | locus YOR061W, strain CKA2, hits give low values 0.509 | locus YOR069W, strain VPS5, hits give low values 0.638 | locus YOR070C, strain gyp1, hits give low values 0.449 | locus YOR080W, strain dia2, hits give low values 0.674 | locus YOR083W, strain WHI5, hits give low values 0.624 | locus YOR106W, strain vam3, hits give low values 0.244 | locus YOR136W, strain idh2, hits give low values 0.765 | locus YOR144C, strain elg1, hits give low values 0.304 | locus YOR184W, strain ser1, hits give low values 0.173 | locus YOR231W, strain MKK1, hits give low values 0.75 | locus YOR265W, strain rbl2, hits give low values 0.552 | locus YOR270C, strain vph1, hits give low values 0.236 | locus YOR290C, strain snf2, hits give low values 0.249 | locus YOR316C, strain cot1, hits give low values 0.698 | locus YPL051W, strain arl3, hits give low values 0.209 | locus YPL078C, strain atp4, hits give low values 0.528 | locus YPL106C, strain sse1, hits give low values 0.435 | locus YPL240C, strain hsp82, hits give low values 0.444 | locus YPL241C, strain CIN2, hits give low values 0.565 | locus YPL256C, strain CLN2, hits give low values 0.663 | locus YPR119W, strain clb2, hits give low values 0.61 | locus YPR141C, strain kar3, hits give low values 0.886 | locus YPR163C, strain tif3, hits give low values 0.257 | locus YPR167C, strain met16, hits give low values 0.538 | strain wtn01, hits give low values 0.436
inactive: locus YBR021W, strain FUR4, hits give low values 0.859 | locus YDL185W, strain tfp1, hits give low values 0.943 | locus YKL009W, strain mrt4, hits give low values 0.908 | locus YKL085W, strain MDH1 (second series), hits give low values 0.941 | locus YKL085W, strain MDH1, hits give low values 0.941 | locus YNL298W, strain CLA4, hits give low values 0.918 | locus YNL322C, strain KRE1 (second series), hits give low values 0.937 | locus YOL012C, strain htz1 0.278
